These results are taken from PubChem BioAssay (NCATS).

Results filed as inconclusive are left out. Where a call stands in place of a potency, no number is given. Activity calls are given as the source filed them. The call rests on the fitted dose curve; in most records, active means well fitted curve in the direction sought with a large enough effect; inconclusive means small, poorly fitted or top-dose-only effect, or another doubt; inactive means no such curve, though single readings can be large; an effect the other way counts as inactive or inconclusive.

The target of one test is Metallo-beta-lactamase type 2 (Klebsiella pneumoniae) (UniProt C7C422). Nature of the test: qHTS to identify inhibitors of the New Delhi Metallo-beta-lactamase (NDM): assay validation screen against the NCATS LOPAC Collection (AID 1794843). The settings on record: NDM-1 enzyme, nitrocefin hydrolysis, absorbance 485 nm; series mostly up to 38.4 µM. The gist of the method: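 Absorbance at 485 nm from nitrocefin turnover (50 uM solution added), read at plateau, gives the read-out. Compounds in DMSO were incubated first with 2 nM final NDM-1 in pH 7.0 HEPES buffer containing 1 uM ZnSO4 and 0.01% Tween20.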
Metallo-beta-lactamase type 2 (Klebsiella pneumoniae), sequence (C7C422 whole entry, looked up): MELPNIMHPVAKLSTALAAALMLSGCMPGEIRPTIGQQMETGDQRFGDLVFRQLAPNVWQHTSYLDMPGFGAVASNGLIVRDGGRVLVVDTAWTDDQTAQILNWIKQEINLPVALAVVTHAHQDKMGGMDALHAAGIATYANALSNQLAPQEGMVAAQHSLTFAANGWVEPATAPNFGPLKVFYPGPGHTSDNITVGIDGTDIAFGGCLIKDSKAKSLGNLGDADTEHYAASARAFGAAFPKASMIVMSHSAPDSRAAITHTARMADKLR
`CC(Cc1ccc(O)cc1)NCC(O)c1cc(O)cc(O)c1` (stereo not drawn): the outcome was inactive.
As for `C#CCOC(=O)C1=CCCN(C)C1`, the molecule was called inactive.
Still for that read-out and setting: then `O=C(O)CC[N+](=O)[O-]`, with “inactive”; and `CC(=O)NCCc1c[nH]c2ccccc12`, with “inactive”.
On the same count and under the same terms, the entry for `C[C@]12CCC3C(CC[C@H]4C[C@H](O)CC[C@]34C)C1CC[C@@H]2C(=O)CO` (stereo partly drawn) is “inactive”; for `C[C@@H]1O[C@H](C[N+](C)(C)C)C[C@H]1O` it is “inactive”.
With `COc1ccc2c(c[n+](C)c3c4cc5c(cc4ccc23)OCO5)c1OC`, the molecule was called inactive.
Still for that read-out and setting: the entry for `O=C(Cc1ccc(Cl)c(Cl)c1)N1CCCCC1CN1CCCC1` (stereo not drawn) is “inactive”; for `CCCN1CCO[C@@H]2c3cc(O)ccc3OC[C@H]21` it is “inactive”.
The same measure, in the same setting: the entry for `CC1=NN=C(c2ccc(N)cc2)c2cc3c(cc2C1)OCO3` is “inactive”; for `O=C(N[C@H]1CN2CCC1CC2)c1ccc(Cl)cc1` it is “inactive”.
Still for that read-out and setting: the entry for `c1ccc(CCCN2CCN(CCOC(c3ccccc3)c3ccccc3)CC2)cc1` is “inactive”; for `C[N+](C)(C)CC(=O)O` it is “inactive”; for `NC(CCP(=O)(O)O)C(=O)O` (stereo not drawn) it is “inactive”.
For the molecule `COc1cc(C(O)CN)ccc1O` (stereo not drawn), the molecule was classed as inactive.
As for `S=C(NC1CCCCC1)N1CCC(c2cnc[nH]2)CC1`, the outcome was inactive.
The same measure, in the same setting: then `CN1C2CCC1CC(OC(=O)c1cc(Cl)cc(Cl)c1)C2` (stereo not drawn), with “inactive”; and `NC(N)=NOCCC(N)C(=O)O` (stereo not drawn), with “inactive”.
`CC(C)Oc1cccnc1N(C)C1CCN(Cc2ccccc2)CC1`: the molecule was called inactive.
The same measure, in the same setting: then `CC[C@@H](C(N)=O)N1CCCC1=O`, with “inactive”; and `NCCc1c[nH]c2ccc(O)cc12`, with “inactive”; and `CC(=O)[C@H]1CCC2C3CC[C@H]4C[C@H](O)CC[C@]4(C)C3CC[C@@]21C` (stereo partly drawn), with “inactive”.
Consider `CCCCc1ccc(C(=O)O)nc1`, for which the outcome was inactive.
On to `COC(=O)[C@@H](N)CCCN=C(N)N[N+](=O)[O-]`, for which the molecule was classed as inactive.
Same read-out and setting: the entry for `NC(=O)CN1CC(O)CC1=O` (stereo not drawn) is “inactive”; for `Clc1cnc(Oc2ccc(Oc3ncc(Cl)cc3Cl)cc2)c(Cl)c1` it is “inactive”; for `NC(=NCCC[C@H](N)C(=O)O)N[N+](=O)[O-]` it is “inactive”.

For a further test, the target named is Glutathione peroxidase 1 (Homo sapiens) (UniProt P07203). The test is described as follows: Primary qHTS Assay for Inhibitors of Recombinant Selenoprotein Glutathione Peroxidase 1 (GPX1) (AID 1845191). Further: nearly all actives have a fitted effect of over 65% in size. Further: potency means the concentration at half of the fitted maximal effect. To be noted: recombinant GPX1, GR-coupled NADPH fluorescence, 15 min; series mostly up to 48.8 µM. Summed up: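 NADPH consumption tracked by fluorescence at 340/450 nm between t=0 and t=15 min, room temperature. Final mix: 10 nM GPX1, 100 nM glutathione reductase, 1 mM GSH, 0.5 mM NADPH, 0.5 mM cumene hydroperoxide, 0.01% BSA; 30 min compound–enzyme preincubation.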
Glutathione peroxidase 1 (Homo sapiens), sequence (P07203 whole entry, looked up): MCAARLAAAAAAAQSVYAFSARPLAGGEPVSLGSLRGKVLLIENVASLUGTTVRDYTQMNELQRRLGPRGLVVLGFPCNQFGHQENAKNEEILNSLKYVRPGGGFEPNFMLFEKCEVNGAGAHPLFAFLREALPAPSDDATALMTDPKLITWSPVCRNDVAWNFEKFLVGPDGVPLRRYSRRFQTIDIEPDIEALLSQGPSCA
For the molecule `CC(Cc1ccc(O)cc1)NCC(O)c1cc(O)cc(O)c1` (stereo not drawn), the Potency entry was “inactive”.
As for `C#CCOC(=O)C1=CCCN(C)C1`, the Potency entry was “inactive”.
On the same count and under the same terms, the entry for `O=C(O)CC[N+](=O)[O-]` is “inactive”.
`CC(=O)NCCc1c[nH]c2ccccc12`: the Potency entry was “inactive”.
On the same count and under the same terms, then `C[C@]12CCC3C(CC[C@H]4C[C@H](O)CC[C@]34C)C1CC[C@@H]2C(=O)CO` (stereo partly drawn), with “inactive”; and `C[C@@H]1O[C@H](C[N+](C)(C)C)C[C@H]1O`, with “inactive”; and `COc1ccc2c(c[n+](C)c3c4cc5c(cc4ccc23)OCO5)c1OC`, with “inactive”.
Take `O=C(Cc1ccc(Cl)c(Cl)c1)N1CCCCC1CN1CCCC1` (stereo not drawn): the Potency entry is “inactive”.
On to `CCCN1CCO[C@@H]2c3cc(O)ccc3OC[C@H]21`, for which the Potency result is “inactive”.
Still for that read-out and setting: then `CC1=NN=C(c2ccc(N)cc2)c2cc3c(cc2C1)OCO3`, with “inactive”.
On the same count and under the same terms, the entry for `O=C(N[C@H]1CN2CCC1CC2)c1ccc(Cl)cc1` is “inactive”.
The same measure, in the same setting: the entry for `O=c1[nH]c2ccccc2n1C1CCN(Cc2ccc(-c3[nH]c4cc5ncnc5cc4nc3-c3ccccc3)cc2)CC1` is “inactive”; for `c1ccc(CCCN2CCN(CCOC(c3ccccc3)c3ccccc3)CC2)cc1` it is “inactive”.
For the molecule `C[N+](C)(C)CC(=O)O`, the Potency entry is “inactive”.
Still for that read-out and setting: the entry for `NC(CCP(=O)(O)O)C(=O)O` (stereo not drawn) is “inactive”; for `COc1cc(C(O)CN)ccc1O` (stereo not drawn) it is “inactive”; for `S=C(NC1CCCCC1)N1CCC(c2cnc[nH]2)CC1` it is “inactive”.
Turning to `S=C(SSC(=S)N1CCCCC1)N1CCCCC1`, the Potency was 12.8 µM (active).
Still for that read-out and setting: then `CN1C2CCC1CC(OC(=O)c1cc(Cl)cc(Cl)c1)C2` (stereo not drawn), with “inactive”; and `NC(N)=NOCCC(N)C(=O)O` (stereo not drawn), with “inactive”; and `CC(C)Oc1cccnc1N(C)C1CCN(Cc2ccccc2)CC1`, with “inactive”.
In the case of `CC[C@@H](C(N)=O)N1CCCC1=O`, the Potency result was “inactive”.
Consider `NCCc1c[nH]c2ccc(O)cc12`, for which the Potency result is “inactive”.
`CC(=O)[C@H]1CCC2C3CC[C@H]4C[C@H](O)CC[C@]4(C)C3CC[C@@]21C` (stereo partly drawn): the Potency entry is “inactive”.
Same read-out and setting: the entry for `O=C(O)C(Cl)Cl` is “inactive”; for `CCCCc1ccc(C(=O)O)nc1` it is “inactive”.
Regarding `COC(=O)[C@@H](N)CCCN=C(N)N[N+](=O)[O-]`, the Potency result was “inactive”.
The same measure, in the same setting: then `NC(=O)CN1CC(O)CC1=O` (stereo not drawn), with “inactive”; and `Clc1cnc(Oc2ccc(Oc3ncc(Cl)cc3Cl)cc2)c(Cl)c1`, with “inactive”; and `NC(=NCCC[C@H](N)C(=O)O)N[N+](=O)[O-]`, with “inactive”.
Take `CC(C)(C)c1cc(C=C(C#N)C#N)cc(Br)c1O`: the Potency entry is “inactive”.
